The record followed here is the supplement of paper PMC13380429.

Assay [1] has as its system Vero E6 infected with SARS-CoV-2. The assay can be described thus: morphology score (similarity to uninfected cells); higher = more like uninfected cells. Conditions: 24 h.
Assay [2] has the same test system. In words: SARS-CoV-2 infection rate relative to infected DMSO; higher = more infection, active = 60 or less. Conditions: 24 h.

Regarding `O=c1c(O[C@@H]2O[C@H](CO)[C@H](O)[C@H](O)[C@H]2O)c(-c2ccc(O)c(O)c2)oc2cc(O)cc(O)c12` [hyperin] (10 µM), in assay [1], the morphology score was -0.0819. Besides, the SARS-CoV-2 infection rate in assay [2] was 112% (inactive).
The compound `COc1cccc(OC)c1-c1ccc(C[C@H](NC(=O)c2c(Cl)cccc2Cl)C(=O)O)cc1` (10 µM) yielded a morphology score in assay [1] of -0.141. Moreover, the SARS-CoV-2 infection rate in assay [2] is 102% (inactive).
In assay [1], `COc1c(C)c2c(c(O)c1C/C=C(\C)CCC(=O)OCCN1CCOCC1)C(=O)OC2` [mycophenolate-mofetil] (10 µM) gave a morphology score of -0.124. The SARS-CoV-2 infection rate in assay [2] was 108% (inactive).
In the same order, the values of `CCCCCCCCCCCC1=C(O)C(=O)C=C(O)C1=O` [embelin] (10 µM) are -0.0413 and 106% (inactive).
As for `COc1ccccc1CN[C@H]1CCCN[C@H]1c1ccccc1` (10 µM), the morphology score in assay [1] was 0.24. For the same compound, the SARS-CoV-2 infection rate in assay [2] was 86% (inactive).
`Cc1cc(CN)cc(C)c1NC(=O)c1ccc(-c2cc(Cl)ccc2Cl)o1` (10 µM): in assay [1], the morphology score was determined as 0.717. In assay [2], the SARS-CoV-2 infection rate is 7.5% (active).
Consider `O=C(O[C@H]1[C@H](OC(=O)c2cccnc2)[C@@H](OC(=O)c2cccnc2)[C@H](OC(=O)c2cccnc2)[C@@H](OC(=O)c2cccnc2)[C@H]1OC(=O)c1cccnc1)c1cccnc1` [inositol-hexanicotinate] (10 µM), for which the morphology score in assay [1] was found to be 0.0225. For the same compound, the SARS-CoV-2 infection rate in assay [2] is 109% (inactive).
Turning to `CCN(CC)CCOC(=O)C1(C2CCCCC2)CCCCC1` [dicycloverine] (10 µM), in assay [1], the morphology score was determined as 0.311. The SARS-CoV-2 infection rate in assay [2] is 90% (inactive).
The compound `CCc1cncnc1N1CCN(Cc2nc3cc(C(F)(F)F)ccc3[nH]2)CC1` (10 µM) came in with a morphology score in assay [1] of -0.441. Further, the SARS-CoV-2 infection rate in assay [2] is 116% (inactive).
`CC(C)(CO)Cc1cc(C(C)(C)C)c(O)c(C(C)(C)C)c1` (10 µM) gave a morphology score in assay [1] of -0.127. Moreover, the SARS-CoV-2 infection rate in assay [2] is 108% (inactive).
Take `CNCC(O)c1ccc(OC(=O)C(C)(C)C)c(OC(=O)C(C)(C)C)c1` (centres undefined) [dipivefrine] (10 µM): the morphology score in assay [1] came to 0.127. Besides, in assay [2], the SARS-CoV-2 infection rate was 89.5% (inactive).
In the same order, the values of `COC(=O)C1=C(C)NC(C)=C(C(=O)OCC(C)C)C1c1ccccc1[N+](=O)[O-]` (centres undefined) [nisoldipine] (0.833333 µM) are -0.0369 and 112% (inactive).
The compound `CN1CCCC(CN2c3ccccc3Sc3ccccc32)C1` (centres undefined) [mepazine] (10 µM) displayed a morphology score in assay [1] of 0.538. For the same compound, the SARS-CoV-2 infection rate in assay [2] was 60.5% (inactive).
On to `CCN(C)C(=O)Oc1cccc([C@H](C)N(C)C)c1` [rivastigmine] (10 µM), for which the morphology score in assay [1] stood at 0.136. For the same compound, in assay [2], the SARS-CoV-2 infection rate was 101% (inactive).
`CC(C)NCC(O)COc1ccc(COCCOC(C)C)cc1` (centres undefined) [bisoprolol] (10 µM): the morphology score in assay [1] is -0.0255. Also, in assay [2], the SARS-CoV-2 infection rate is 106% (inactive).
The corresponding values for `CCn1cc(C(=O)O)c(=O)c2cc3c(cc21)OCO3` [oxolinic-acid] (10 µM) are 0.162 and 96% (inactive).
Take `Cc1ccc(S(=O)(=O)NC(=O)NN2CCCCCC2)cc1` [tolazamide] (10 µM): in assay [1], the morphology score is 0.103. For the same compound, the SARS-CoV-2 infection rate in assay [2] is 100% (inactive).
Turning to `Cc1[nH]c2ccc(F)cc2c1-c1nc2c3cccnc3c3ncccc3c2[nH]1` (10 µM), in assay [1], the morphology score is 0.21. Moreover, the SARS-CoV-2 infection rate in assay [2] is 102% (inactive).
In turn, `COc1ccccc1N1CCN(CCN2C(=O)c3ccccc3C(C)(C)C2=O)CC1` (10 µM) came in with a morphology score in assay [1] of 0.213. The SARS-CoV-2 infection rate in assay [2] is 100% (inactive).
The corresponding values for `Fc1ccc(-c2c3cccc(C(F)(F)F)c3nn2Cc2ccc(F)cc2Cl)cc1` (10 µM) are 0.289 and 95.5% (inactive).
Take `O=C1OCCN1/N=C/c1ccc([N+](=O)[O-])o1` [furazolidone] (10 µM): in assay [1], the morphology score came to 0.0225. In addition, the SARS-CoV-2 infection rate in assay [2] was 102% (inactive).
In turn, `CNC(=O)[C@H]1O[C@@H](n2cnc3c(NCc4cccc(I)c4)nc(Cl)nc32)[C@H](O)[C@@H]1O` (10 µM) returned a morphology score in assay [1] of -0.0292. The SARS-CoV-2 infection rate in assay [2] was 107% (inactive).
In the same order, the values of `O=C(CCCN1CCC2(CC1)C(=O)NCN2c1ccccc1)c1ccc(F)cc1` [spiperone] (10 µM) are 0.763 and 22% (active).
Turning to `Nc1nccs1` [aminothiazole] (10 µM), the morphology score in assay [1] amounted to 0.0165. For the same compound, the SARS-CoV-2 infection rate in assay [2] was 104% (inactive).
On to `O=C(NCCCN1CCCCCC1)C(c1ccccc1)C1CCCCC1` (centres undefined) (10 µM), for which the morphology score in assay [1] was 0.404. Also, in assay [2], the SARS-CoV-2 infection rate was 75.5% (inactive).
On to `CCN(C(C)=O)c1cccc(-c2ccnc3c(C#N)cnn23)c1` (10 µM), for which the morphology score in assay [1] amounted to 0.0588. In assay [2], the SARS-CoV-2 infection rate is 98.5% (inactive).
Compound `N#Cc1c(N)nc(SCC(N)=O)c(C#N)c1-c1ccc(OCC2CC2)cc1` (10 µM) came in with a morphology score in assay [1] of -0.0282. The SARS-CoV-2 infection rate in assay [2] was 108% (inactive).
Take `COc1ccc(N(C(=O)Oc2c(C)cccc2C)c2ccnc(Nc3ccc(N4CCN(C)CC4)cc3)n2)c(OC)c1` (10 µM): in assay [1], the morphology score was determined as 0.0671. Also, the SARS-CoV-2 infection rate in assay [2] was 111% (inactive).
As to `CCOc1cc(OCC)c(C(=O)CCC(=O)O)cc1OCC` [trepibutone] (10 µM), in assay [1], the morphology score is -0.0558. Besides, in assay [2], the SARS-CoV-2 infection rate is 106% (inactive).
`NC(CO)C(=O)NNCc1ccc(O)c(O)c1O` (centres undefined) [benserazide] (10 µM) displayed a morphology score in assay [1] of -0.102. Besides, the SARS-CoV-2 infection rate in assay [2] is 96.5% (inactive).
As to `C=C1CC/C=C(\C)CC[C@@H]2[C@@H]1CC2(C)C` [g-caryophyllene] (10 µM), the morphology score in assay [1] amounted to 0.0545. Moreover, the SARS-CoV-2 infection rate in assay [2] was 95% (inactive).
In assay [1], `Cc1nc(-c2cn3c(n2)-c2ccc(-c4cnn(C(C)(C)C(N)=O)c4)cc2OCC3)n(C(C)C)n1` [taselisib] (0.833333 µM) yielded a morphology score of -0.0504. Moreover, in assay [2], the SARS-CoV-2 infection rate is 98.5% (inactive).
